Screening data (PubChem BioAssay)
Compounds with a hit are over-represented: about 1.9% of the library has one in this group of screens.
PABP1 MLLE inh = blocks PAM2 peptide binding to the PABP1 MLLE domain; P11940; GST-MLLE / FITC-PAM2 fluorescence polarization; inhibition, % at 20 µM; 0.36% of 360,000 active; AID 588489; in the data active = inhibition above about 35%, passing the limit was not always enough;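 note: plate controls were DMSO wells with GST-MLLE for no effect and wells lacking GST-MLLE protein for full effect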
14-3-3 Bad inh = disrupts binding of bovine 14-3-3 zeta to phospho-Bad peptide; inhibition, % at 21.7 µM; TR-FRET 14-3-3zeta/Dy647-pBad peptide displacement, 1 h; P63103; 0.71% of 220,000 active;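 active = inhibition above about 70%, limit read from the data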;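 note: 0% = full 14-3-3 plus peptide FRET controls and 100% = background without 14-3-3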
Target sequence (P63103 whole entry, looked up): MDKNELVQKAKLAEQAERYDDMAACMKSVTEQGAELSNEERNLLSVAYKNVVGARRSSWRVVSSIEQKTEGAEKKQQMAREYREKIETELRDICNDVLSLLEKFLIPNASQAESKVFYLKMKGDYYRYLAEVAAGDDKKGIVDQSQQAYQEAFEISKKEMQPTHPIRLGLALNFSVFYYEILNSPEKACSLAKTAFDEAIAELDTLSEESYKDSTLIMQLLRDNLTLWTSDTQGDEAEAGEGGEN
PABP FP inh = blocks human PABP binding to poly(A) RNA | 1% of 290,000 active | calls only at 35 µM | fluorescence polarization | AID 2014 | P11940;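 note: calls also rest on retests at 20 µM and on dose response follow-up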
eIF4H inh = inhibitors of RNA binding by human eIF4H | eIF4H fluorescence polarization binding assay | inhibition, % at 35 µM | 0.94% of 290,000 active;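 note: calls also rest on retests at 20 µM and on dose response follow-up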
eIF4E-4G inh = blocks eIF4E binding to eIF4G; TR-FRET eIF4E-eIF4GI(517-606) binding, 2 h; inhibition, % at 21.7 µM; 0.37% of 220,000 active; AID 782;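 active = inhibition above about 30%, limit read from the data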;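 note: 0% = full FRET control wells and 100% = background wells lacking eIF4GI fragment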
The depositor's hits bear a star; i = inactive; u = inconclusive; x = no result given; + = active, no number; ! = repeats disagree; [ ] = another dose, or the depositor's remark. Unless noted, the rule behind the calls is not given here.

SMILES	PABP1 MLLE inh	14-3-3 Bad inh	PABP FP inh	eIF4H inh	eIF4E-4G inh
CC(=O)Oc1c(C)c2c3c(c1OC(C)=O)[C@@H](C)CC[C@@H]3[C@@H](C)C[C@H]2C=C(C)C	14	x	x	x	x
CC(C)(CO)Nc1ncnc2onc(-c3ccc(F)cc3)c12	5	x	+	92*	x
C/C=C/Cn1c(SCc2ccc(C)cc2)nc2c1c(=O)[nH]c(=O)n2C	25	11	i	-3	-7
Cc1cc2cc(CNC(=O)COc3ccccc3)ccc2n1C	50*	-11	i	9	2
OCc1cn(-c2ccccc2)nc1-c1ccco1	18	1	i	16	-13
Cc1ccc2c(c1)CCCN2S(=O)(=O)c1cccc(C(=O)Nc2ccccc2C(=O)O)c1	19	x	i	4	x
O=C(NCCN1CCOCC1)c1ccc(/C=C2\Sc3ccccc3N(Cc3ccccc3F)C2=O)cc1	10	x	i	-4	x
Cc1cc(C)c(NC(=O)CNC(=O)CN(C)Cc2ccc(Br)s2)c(C)c1	-4	x	x	x	x
CCOc1ccccc1C(=O)NCc1ccc2c(c1)OCO2	-5	3	i	-2	-7
CCCC(=O)OCCNc1cc(SCc2ccco2)c2nonc2c1[N+](=O)[O-]	31	-9	+	80*	3
CCOC(=O)CCCc1sc(N)nc1-c1[nH]c(=O)[nH]c1C	30	80*	i	7	0
CCn1c(CSc2nccn2C)nc2cc(C(=O)O)ccc21	51*	72*	+	115*	7
O=[N+]([O-])c1ccc(C(=Nc2cccc3ccccc23)N2CCOCC2)cc1	8	97*[fluorescence artefact?]	i	-11	-4
N#C/C(=C\c1ccc(-c2ccc([N+](=O)[O-])cc2)o1)C(=O)Nc1nc(-c2cccs2)cs1	-17	68	i	9	31*
COc1ccc(-c2cnc(C(O)c3ccc(C(C)(C)C)cc3)[nH]2)cc1 (centres undefined)	-8	x	x	x	x
O=C(O)c1ccc(CSc2n[nH]c(-c3ccco3)n2)cc1	23	-3	+	77*	-1
O=C(CSc1nccn1Cc1ccccc1)Nc1ccccc1	-5	x	i	-2	x
Cc1cccc(Nc2nnc(SCC3CCCCO3)s2)c1C (centres undefined)	9	3	i	1.8*	7
COc1ccc(/C=N/NC(=O)Cn2c(Cc3ccc(OC)c(OC)c3)nc3ccccc32)cc1	4	9	+	+	-1
COCCCNCCCOc1ccc(Cl)cc1Br	-4	74*	i	-1	3
C#CCN1C(=O)S/C(=C\c2ccc(-c3ccc(C(=O)O)cc3C)o2)C1=O	4	x	+	76*	x
O=C(NCc1c(Cl)cccc1Oc1ccccc1)c1ccccc1	7	2	i	-7	4
Cc1ccc(C(=O)COC(=O)c2ccc3c(c2)C(=O)N(c2cccc4ncccc24)C3=O)cc1	-10	88*	i	12	21
Cc1ccc(-n2[nH]c(C)c(C=Nc3ccc4[nH]c(=O)[nH]c4c3)c2=O)cc1	37	22	i	4	-2
CC1=CC(C)C(C[N+]2(C)CCCCC2)C(C)C1 (centres undefined)	-118	22	+	9	14
SMILES	PABP1 MLLE inh	14-3-3 Bad inh	PABP FP inh	eIF4H inh	eIF4E-4G inh
CC(C)(C)Nc1nc(Nc2ccc([N+](=O)[O-])cc2)nc(NC(C)(C)C)n1	0	x	i	-4	x
CN(Cc1cnc2nc(N)nc(N)c2n1)c1ccc(C(=O)NC(CCC(=O)O)C(=O)O)cc1 (centres undefined)	67*	x	x	x	x
COc1ccc(CCNC(=O)c2sc(=S)n(C)c2N)cc1	43*	-10	i	-5	-3
O=C(Cc1ccc(F)cc1)N1CCN=C1SCc1ccc([N+](=O)[O-])cc1	38*	12	i	-13	-1
COc1ccc(NS(=O)(=O)c2ccc(F)c(Cl)c2)cn1	47*	x	u	u	x
COc1ccc(CCNc2ccc(N3C(=O)CC(C)C3=O)cc2[N+](=O)[O-])cc1OC (centres undefined)	15	-19	i	4	-1
CC(=O)N(O)CCCCCNC(=O)CCC(=O)N(O)CCCCCNC(=O)CCC(=O)N(O)CCCCCN	-1	71*[fluorescence artefact?]	i	0	3
O=C(O/N=C/c1ccc(Br)cc1)c1ccc(F)cc1	0	x	x	x	x
CC(C)(C)NC(=O)C(c1cccs1)N(CC1CCCO1)C(=O)c1ccc(-c2ccccc2)[nH]1 (centres undefined)	1	1	i	+	-1
COc1ccc(S(=O)(=O)NC(C)(C)C)cc1-c1nnc2c3ccccc3c(C)nn12	15	10	i	3	3
O=C(O)c1cc(-c2cccc([N+](=O)[O-])c2)n[nH]1	0	-7	i	8	0
N#CC1=C(N)C(C#N)(C#N)C(c2cccnc2)C2CC(c3ccccc3)CC=C12 (centres undefined)	63	-18	+	u	-5
Cc1ncc([N+](=O)[O-])n1CC(C)O (centres undefined)	4	-1	+!	u	0
O=C(c1ccco1)N1CCN(Cc2cccc([N+](=O)[O-])c2)CC1	-1	32	i	-4	-2
Oc1c(N=Nc2nn[nH]n2)ccc2ccccc12	47*	x	x	x	x
C/C(=N\N1CCN(c2ccccc2)CC1)c1ccc(O)cc1	-6	x	i	-3	x
CC(=O)N1CCc2cc(N=NC3=C(O)CCCC3=O)ccc21	-66	-10	+	54*	1
CCCCNC(=O)c1ccc(Cn2c(=S)[nH]c3c([nH]c4ccc(OC)cc43)c2=O)cc1	-95	12	i	-8	5
Nn1c(SCc2ccc(F)cc2)nnc1-c1ccncc1	-45	-2	i	-2	-1
CCc1nc(SCc2cc(=O)[nH]c3ccccc23)c2c(C)c(C)sc2n1	-5	x	x	x	x
CN1CCc2nc3ccc(Cl)cc3c(-c3ccccc3Cl)c2C1	5	6	i	5	0
Cc1c2cc(O)c(=O)cc-2oc2cc(O)c(O)cc12	i	93*	i	131	35*![fluorescence artefact?]
Cc1cc(C)n2nc(C(=O)OCC(=O)c3ccccc3Cl)nc2n1	2	x	x	x	x
O=[N+]([O-])c1ccc2nc(-c3ccccc3)cc(-c3ccccc3)c2c1	4	6	i	4	17
CC1=NN(c2ccc(C)cc2)C(=O)/C1=C/c1ccc(-c2cc([N+](=O)[O-])ccc2O)o1	-10	x	+	105*	x
Cc1ccc(S(=O)(=O)NCc2ccccc2)cc1C(=O)N1CCCCCCC1	1	x	x	x	x
CCCN(CC(=O)Nc1ccccc1OC)C(=O)Cc1ccccc1F	4	x	i	1	x
Cc1ccc2[nH]c3c(=O)n(Cc4ccco4)cnc3c2c1	5	9	i	0	0
